Our source for the cytotoxicity call values is the antibiotic and cytotoxicity screens of Wong et al. (2023).

Among all 39,000 compounds or so, about 3,300 (8.5%) were called active. The list comes from a sample in which actives are over-represented; it also holds similar structures and randomly drawn compounds.

This test has as its system HepG2. Kind of test: cytotoxicity call (relative viability < 0.9). Conditions: 10 µM.
Turning to `Cc1noc(C)c1NC(=O)N(C)C[C@@H]1Oc2cc(Br)ccc2S(=O)(=O)N([C@H](C)CO)C[C@@H]1C`, the cytotoxicity call was “inactive”.

Consider `C[C@@H]1CN([C@H](C)CO)C(=O)c2cc(NC(=O)C3CCCCC3)ccc2O[C@@H](C)CCCCO[C@H]1CN(C)Cc1ccc(Cl)c(Cl)c1`, for which the cytotoxicity call was “active”.

Take `C[C@@H]1CN([C@@H](C)CO)C(=O)Cc2cc(NS(=O)(=O)c3ccc(Cl)cc3)ccc2O[C@H]1CN(C)Cc1ccc(Oc2ccccc2)cc1`: the cytotoxicity call was “active”.

For the compound `C=CC[C@@H](CC(=O)N(CCO)Cc1ccccc1)C(=O)N[C@@H](COC(=O)[C@@H](CC=C)CC(=O)OC(C)(C)C)Cc1c[nH]c2ccccc12`, the cytotoxicity call is “inactive”.

With `C=CCOC(=O)[C@H]1[C@@H]2C(=O)O[C@@H](c3ccccc3)[C@@H](c3ccccc3)N2[C@@H](c2ccc(OCCOC(=O)[C@@H]3C[C@@H]4C(=O)NCC(=O)N4[C@@H]3c3cccc(OCCO)c3)cc2)[C@]12C(=O)Nc1ccccc12`, the cytotoxicity call was “inactive”.

Turning to `Cc1noc(C)c1S(=O)(=O)Nc1ccc2c(c1)C(=O)N([C@@H](C)CO)C[C@@H](C)[C@@H](CN(C)Cc1ccc(Oc3ccccc3)cc1)O2`, the cytotoxicity call was “inactive”.

On to `C[C@@H]1CN([C@H](C)CO)C(=O)c2cc(C#Cc3ccccc3)cnc2O[C@@H]1CN(C)S(=O)(=O)c1ccccc1F`, for which the cytotoxicity call is “inactive”.

Consider `C[C@@H]1CCCCO[C@H](CN(C)C(=O)Nc2ccc(C(F)(F)F)cc2)[C@H](C)CN([C@@H](C)CO)C(=O)c2cc(NC(=O)CCC(F)(F)F)ccc2O1`, for which the cytotoxicity call was “active”.

For the compound `CC(=O)OC1CC(OC(C)=O)C2(C)C(CC(=O)C3(C)C2CCC2(C)C(c4ccoc4)OC(=O)C4OC423)C1(C)C` (stereo unspecified), the cytotoxicity call is “inactive”.

`COc1cccc(S(=O)(=O)Nc2ccc3c(c2)C(=O)N(C)C[C@H](OC)[C@H](C)CN(C(=O)Cc2cccnc2)[C@@H](C)CO3)c1`: the cytotoxicity call was “inactive”.

On to `C[C@H]1CN([C@@H](C)CO)C(=O)c2cccc(NC(=O)NC3CCCCC3)c2O[C@H]1CN(C)S(=O)(=O)c1cn(C)cn1`, for which the cytotoxicity call was “inactive”.

For the compound `O=C(N[C@@H](c1ccc(F)cc1)c1ccc2ccccc2n1)C1CCN(CCOc2ccc(F)cc2)CC1`, the cytotoxicity call is “active”.

As for `C[C@@H]1CN([C@@H](C)CO)C(=O)Cc2cc(NC(=O)Nc3ccc(C(F)(F)F)cc3)ccc2O[C@H]1CN(C)S(C)(=O)=O`, the cytotoxicity call was “inactive”.

Consider `COc1ccccc1C#Cc1ccc2c(c1)O[C@@H](CN(C)Cc1cccnc1)[C@H](C)CN([C@@H](C)CO)S2(=O)=O`, for which the cytotoxicity call was “inactive”.

With `O=C(C[C@@H]1CC=CCC[C@H](Cc2ccc(F)cc2)C(=O)OC[C@@H](Cc2c[nH]c3ccccc23)NC1=O)N[C@@H](CO)Cc1ccccc1`, the cytotoxicity call is “inactive”.

With `CCn1cc(-c2ccc3ccccc3n2)c(=S)c2ccccc21`, the cytotoxicity call was “active”.

As to `O=C(Nc1cccc2cccnc12)[C@@H]1[C@H](c2ccc(Br)cc2)CC(=O)N1C(=O)OCc1ccccc1`, the cytotoxicity call was “inactive”.

For `CCCNC(=O)N1C[C@H](O)COC[C@@H]2O[C@@H](CC(=O)N3CCOCC3)CC[C@H]21`, the cytotoxicity call is “inactive”.

Consider `O=C(/C=C/c1ccc(CNc2ccc([C@H]3O[C@@H](CSc4ccncc4)C[C@H](c4ccccc4)O3)cc2)cc1)NO`, for which the cytotoxicity call was “active”.

`NC(=O)NCC#Cc1ccc2c(c1)[C@]1(C(=O)N2)[C@H](C(=O)N2CCCCCCC2)[C@H]2C(=O)O[C@H](c3ccccc3)[C@H](c3ccccc3)N2[C@@H]1c1ccccc1OCCO`: the cytotoxicity call was “inactive”.

Consider `COc1ccccc1C(=O)Nc1ccc2c(c1)C(=O)N(C)[C@H]1CC[C@@H](CC(=O)NCCc3ccncc3)O[C@H]1CO2`, for which the cytotoxicity call was “inactive”.

`CNC[C@@H](O)c1ccc(O)c(O)c1`: the cytotoxicity call is “inactive”.

As for `O=C(O)C[C@H]1Oc2ccccc2NC1=O`, the cytotoxicity call was “inactive”.

In the case of `C[C@@H]1CN([C@H](C)CO)C(=O)CCCn2nncc2CO[C@@H]1CN(C)C(=O)Nc1ccnc(N2CCOCC2)c1`, the cytotoxicity call is “inactive”.

Consider `Cc1noc(C)c1S(=O)(=O)Nc1ccc2c(c1)C(=O)N([C@@H](C)CO)C[C@@H](C)[C@H](CN(C)S(=O)(=O)c1ccc(Cl)cc1)O2`, for which the cytotoxicity call was “inactive”.

As for `O=C(C[C@H]1CC[C@@H]2[C@H](COC[C@H](O)CN2C(=O)c2ccc(F)cc2)O1)NCCCN1CCOCC1`, the cytotoxicity call was “inactive”.

As for `CCc1nc2ccc(C(=O)NC3CCN(Cc4ccccc4)CC3)cn2c1N(C)CCN1CCOCC1`, the cytotoxicity call was “inactive”.

As to `C[C@H](CO)N1C[C@H](C)[C@H](CN(C)S(=O)(=O)c2ccccc2)OCCCC[C@H](C)Oc2ccc(NC(=O)Nc3ccc(F)cc3)cc2C1=O`, the cytotoxicity call is “inactive”.

`O=C(O)c1cc(=O)cc[nH]1`: the cytotoxicity call is “inactive”.

Turning to `C[C@H](CO)N1C[C@H](C)[C@@H](CN(C)C(=O)c2cccc(F)c2)Oc2cc(C#CC3CC3)ccc2S1(=O)=O`, the cytotoxicity call was “inactive”.

`Cc1ccc(S(=O)(=O)N(C)C[C@@H]2OCCCC[C@H](C)Oc3ccc(NC(=O)Nc4ccccc4)cc3C(=O)N([C@H](C)CO)C[C@H]2C)cc1`: the cytotoxicity call was “inactive”.

As to `COc1ccc(S(=O)(=O)N(C)C[C@H]2Oc3c(NS(=O)(=O)c4ccccc4)cccc3C(=O)N([C@H](C)CO)C[C@H]2C)cc1`, the cytotoxicity call was “inactive”.

Turning to `O=C1[N-]C(=O)C(c2ccccc2)(c2ccccc2)N1.[Na+]`, the cytotoxicity call is “inactive”.

As for `C[C@H]1CN([C@@H](C)CO)C(=O)c2cc(NC(=O)Nc3cccc4ccccc34)ccc2O[C@H]1CN(C)C(=O)Nc1ccccc1`, the cytotoxicity call is “active”.

Take `O=C(CN1CCOC1=O)N1CCC2(CCC(=O)N(CCCn3ccnc3)C2)CC1`: the cytotoxicity call is “inactive”.

With `CN(C)CCc1cc(Br)c(OCCCNC(=O)/C=C/c2cc(Br)c(OCCN3CCCCC3)c(Br)c2)c(Br)c1`, the cytotoxicity call is “active”.

In the case of `CCCNC(=O)Cn1c(=O)n(C)c2ccccc21`, the cytotoxicity call was “inactive”.

On to `COCC(=O)N1C[C@H](C)[C@H](OC)CN(C)C(=O)c2ccc(NC(=O)Nc3ccccc3)cc2OC[C@H]1C`, for which the cytotoxicity call was “inactive”.

`C[C@@H]1CCCCO[C@H](CN(C)Cc2ccccc2)[C@@H](C)CN([C@H](C)CO)C(=O)c2cc(NC(=O)c3ccncc3)ccc2O1`: the cytotoxicity call was “inactive”.

Take `C[C@H]1CN([C@@H](C)CO)C(=O)Cc2cc(NC(=O)Nc3cc(Cl)cc(Cl)c3)ccc2O[C@H]1CN(C)S(=O)(=O)c1ccc(Cl)cc1`: the cytotoxicity call is “active”.

For the compound `CC(C)NC(=O)Nc1ccc2c(c1)C(=O)N([C@@H](C)CO)C[C@@H](C)[C@H](CN(C)C(=O)Nc1ccc(F)cc1)OCCCC[C@@H](C)O2`, the cytotoxicity call was “inactive”.
